# E coli growth-1: inhibitors of Escherichia coli growth; OD600, 23 h; hits give low values; OD600 absorbance (no concentration beside the values); 0.21% of 330,000 active;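 active means OD600 absorbance below the run mean of sample wells minus 3.6 SD, in any replicate, cut at about 0.56 in these data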
# AddAB inh: less growth of phage-infected E. coli with AddAB | 0.29% of 330,000 active | E. coli expressing H. pylori AddAB, absorbance growth | AID 435030 | inhibition, % at 11.9 µM; in the data active means inhibition above about 12%;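 further: 0% = vehicle wells of infected cells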
# Tat export inh: E. coli Tat transport inhibition; inhibition, % at 10 µM; E. coli MC4100 TorA-mCherry Tat export, fluorescence; 0.036% of 340,000 active;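 active means mean replicate inhibition at least 50% and at least half of replicates individually reaching 50%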;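 further: exported cargo escapes ClpAP degradation while cytoplasmic cargo is degraded and loses fluorescence; 0% = median of neutral control wells and 100% = median of NaSCN control wells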
# phage Ecoli inh: E. coli growth loss with phage present | inhibition, % at 11.9 µM | growth absorbance | 0.26% of 360,000 active; in the data active means inhibition above about 11%
# E coli growth-2: reduces bacterial viability in AddAB counter-screen; 0.27% of 330,000 active; E. coli V3065 growth, OD600 absorbance, 18 h; inhibition, % at 11.9 µM;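 active means inhibition above the campaign's mean inhibition across all tested compounds plus 3 SD, cut at about 9.9% in these data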;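 further: uninfected addAB+ strain grown without phage in ampicillin broth; 0% = DMSO wells and 100% = ciprofloxacin 0.95 µg/ml wells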
# AddAB conf: confirmation screen: growth loss of phage-infected E. coli expressing H. pylori AddAB | shares compounds with AddAB inh | E. coli V3065 expressing H. pylori AddAB, T4 phage, OD; T4 phage with gene 2 nonsense mutations | inhibition, % at 11.9 µM | 64% of 880 active;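 active means mean inhibition above a set limit taken from the earlier primary screen, cut at about 13% in these data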;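 further: higher means less bacterial growth since AddAB block lets phage replicate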
# RecBCD counter: reduces growth of phage-infected RecBCD+ E. coli, AddAB inhibitor counter-screen; E. coli V66 + mutant T4 phage, OD growth; inhibition, % at 11.9 µM; shares compounds with AddAB inh; 73% of 880 active; AID 488955;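 active means mean inhibition above the mean of solvent-only control wells plus 3 SD, cut at about 4% in these data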;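 further: optical density read after an 18 h incubation at 37 °C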
# Bact viability: counter-screen for AddAB inhibitors: inhibitors of bacterial viability; shares compounds with AddAB inh; absorbance (AddAB counterscreen); inhibition, % at 11.9 µM; 35% of 880 active; in the data active means inhibition above about 25%
# RecBCD conf: growth loss of phage-infected V66 E. coli, RecBCD confirmation screen | shares compounds with phage Ecoli inh | AID 651982 | inhibition, % at 11.9 µM | 45% of 890 active | E. coli V66 + T4 2- phage, growth OD;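 active means mean inhibition over triplicates exceeding the hit threshold derived in the original primary screen, cut at about 11% in these data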
# Ecoli viability: counter-screen for RecBCD inhibitors: inhibitors of bacterial viability | shares compounds with phage Ecoli inh | E. coli viability, absorbance (OD) growth | inhibition, % at 11.9 µM | 29% of 890 active; in the data active means inhibition above about 20%;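 further: E. coli strain V66 grown with compound alone and no phage infection; 0% = bacteria with DMSO vehicle only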
# AddAB counter: growth loss of phage-infected AddAB E. coli, RecBCD counter-screen; E. coli expressing H. pylori AddAB + T4 phage, OD growth; gene 2 mutant T4, recBCD-deleted host; 45% of 890 active; inhibition, % at 11.9 µM; shares compounds with phage Ecoli inh;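 active means mean inhibition above the solvent-only control wells' mean plus 3 SD, cut at about 22% in these data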;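 further: higher means less bacterial growth from phage killing when AddAB is blocked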
# Active calls of the source: *; . = not tested or not shown. Only some compounds are listed: those with a hit (about 0.51% of all), similar ones and a draw of the others.
SMILES,E coli growth-1,AddAB inh,Tat export inh,phage Ecoli inh,E coli growth-2,AddAB conf,RecBCD counter,Bact viability,RecBCD conf,Ecoli viability,AddAB counter
C=CC(=O)N1CC=CC(c2ccc(OC)cc2)N(Cc2ccc(F)cc2)C(=O)C1 (stereo unspecified),0.69,.,.,.,.,.,.,.,.,.,.
CCCCCOc1ccc(CSC(=N)N)cc1[N+](=O)[O-],0.53*,13*,-21,13*,13*,15*,9.7*,12,2,4,14
COc1ccc(C(=O)C=Cc2ccc(O)cc2)c(O)c1CC=C(C)C,0.71,.,.,.,.,.,.,.,.,.,.
Cc1ccc(-c2nc3c(Cl)cc(Cl)cc3c(=O)n2O)cc1,0.63,12*,-6,12*,15*,16*,14*,8,3,6,12
O=C(NC(=S)NNC(=O)c1cnccn1)c1ccc(Cl)cc1,0.55,-3,-2,-1,-2,.,.,.,.,.,.
CCCC(=O)NC(c1ccc(OC)cc1)c1ccc2cccnc2c1O (stereo unspecified),0.64,28*,-1,31*,30*,25*,25*,18,16*,23*,23*
Fc1ccc(Nc2nnc(C(F)(F)F)s2)cc1Cl,0.44*,14*,-17,14*,16*,17*,19*,13,7,9,20
Cc1ccc(NC(=S)NCc2cccnc2)cc1,0.67,4,-4,5,4,.,.,.,.,.,.
O=C(CSc1nc2ccccc2s1)Nc1ccc(N2CCOCC2)c(Cl)c1,0.66,21*,-23,16*,12*,19*,12*,16,11,13,24*
O=C(/C=C/c1ccc([N+](=O)[O-])cc1)c1cccs1,0.7,0,-1,3,2,.,.,.,.,.,.
COc1cccc(C(NC(C)=O)c2ccc3cccnc3c2O)c1 (stereo unspecified),.,10,-6,10,8,.,.,.,.,.,.
COC(=O)c1sc2ccccc2c1C(=O)OC,0.67,.,-8,2,.,.,.,.,.,.,.
Cc1c(C(=O)O)c(O)cc2c1C(=O)c1c(O)c(C3OC(CO)C(O)C(O)C3O)c(O)c(O)c1C2=O (stereo unspecified),0.77,.,.,.,.,.,.,.,.,.,.
CCOCCCNC(=O)Cn1cc2c(n1)CCCC2,0.71,14*,2,1,4,-2,1,-2,.,.,.
N#Cc1ccc(NC(=O)Nc2ccc(Cl)cc2)cc1,0.49*,16*,6,13*,15*,16*,18*,16,14*,17,20
Cc1ccc(C(C)C)c(OCc2ccc(C(=O)N/N=C/c3ccc(O)cc3O)cc2)c1,.,13*,-7,27*,15*,15*,18*,20,14*,17,24*
COc1ccc(C)c2sc(=NC(=O)c3ccccc3)n(C)c12,0.78,-4,-10,100*,0,.,.,.,-1,1,1
CN1CCN(C(c2ccc(C(F)(F)F)cc2)c2ccc3cccnc3c2O)CC1 (stereo unspecified),.,17*,.,17*,27*,12,9.7*,7,4,4,7
C=CC[n+]1c(/C=C2\C=Cc3cc(C)ccc3N2CC)ccc2ccccc21,0.53,20*,-9,12*,22*,66*,6.6*,24,3,2,36*
N#CC(=NNc1ccc([N+](=O)[O-])cc1)C(=N)N1CCCCC1,0.62,.,.,.,.,.,.,.,.,.,.
COc1ccc(F)cc1C1=CC(=O)CC(c2ccc3c(c2)OCO3)C1 (stereo unspecified),0.7,.,.,.,.,.,.,.,.,.,.
CCn1cc(C(=O)OCC(=O)c2cc(C)n(-c3cccc(C(F)(F)F)c3)c2C)c(=O)c2ccc(C)nc21,0.72,2,16,6,-2,.,.,.,.,.,.
CC(CC1CC(C)OC1=O)=NNC(N)=S (stereo unspecified),0.68,.,.,.,.,.,.,.,.,.,.
O=C(O)/C=C/c1ccc([N+](=O)[O-])o1,0.4*,46*,14,18*,73*,101*,16*,77*,20*,19,101*
COC(=O)c1cccc(C23CC4(C2)C(CN(Cc2ccc(C(F)(F)F)cc2)C4c2ccccc2)C3c2ccc(Cl)nc2)c1 (stereo unspecified),0.75,.,.,.,.,.,.,.,.,.,.
SMILES,E coli growth-1,AddAB inh,Tat export inh,phage Ecoli inh,E coli growth-2,AddAB conf,RecBCD counter,Bact viability,RecBCD conf,Ecoli viability,AddAB counter
CC(=O)NC(c1ccc(N(C)C)cc1)c1cc(Cl)c2cccnc2c1O (stereo unspecified),.,.,.,19*,.,.,.,.,7,9,22*
CCn1cc(C(=O)O)c(=O)c2cc(F)c(N3CCN(C(=S)NC(=O)c4ccc(OC)cc4)CC3)cc21,0.076*,99*,81*,101*,99*,100*,100*,102*,104*,105*,105*
COc1ccc(N2C(=O)C3CCCN3C2c2cccc(Br)c2)cc1 (stereo unspecified),0.78,3,1,1,-2,.,.,.,.,.,.
CC(=O)n1cc(C2C=C(C(=O)Nc3ccccc3)OC(OCc3ccc(CO)cc3)C2)c2ccccc21 (stereo unspecified),0.68,.,.,.,.,.,.,.,.,.,.
CCn1cc(C(=O)O)c(=O)c2cc(F)c(N3CCN(C(=S)NC(=O)c4cccc(F)c4)CC3)cc21,0.071*,98*,4,42*,99*,100*,100*,100*,101*,101*,101*
O=C(NC(c1ccc(Cl)cc1)c1cc(Cl)c2cccnc2c1O)c1cccnc1 (stereo unspecified),.,5,-8,4,-1,.,.,.,.,.,.
